A selection: hits, their analogues and other compounds. The true share with any hit is near 1.1%.
IL1B NFkB pot: enhances IL-1B driven NFkB nuclear translocation. HUVEC IL-1B NFkB p65 nuclear translocation imaging. activation, % at 2 µM. hit rate 0.3% among 94,000;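 active = activation above 40%, about the mean plus 3 SD, also judged a hit on visual image review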;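 also: percent activation is computed from the nuclear over cytoplasmic p65 intensity ratio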
Candida biofilm: kills Candida albicans biofilms; C. albicans biofilm + clotrimazole, Alamar Blue; inhibition, % at 6 µM; hit rate 0.14% among 85,000;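 active = inhibition above 20%; inactive = inhibition below 20%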;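 also: preformed 24 hr biofilms exposed to compound for 48 hr; 0% = biofilm without compound and 100% = blank killed by clotrimazole plus chlorhexidine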
NFkB transloc inh: blocks IL-1B driven NFkB nuclear translocation in HUVEC cells; HUVEC IL-1B NFkB p65 nuclear translocation imaging; inhibition, % at 2 µM; hit rate 0.43% among 94,000;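 active = inhibition above about 30% together with a positive call from visual inspection of the well image, limit read from the data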;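 also: nuclear over cytoplasmic p65 intensity ratio measured by imaging; 0% = IL-1B stimulated DMSO wells and 100% = unstimulated DMSO wells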
IL1B cytotox: HUVEC cytotoxicity counter-screen, IL-1B stimulated; HUVEC cell count loss, Hoechst imaging; cell count reduction, % at 2 µM; hit rate 0.41% among 94,000; AID 845;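 active = cell count reduction more than 3 SD above the screen-wide mean, cut at about 70% in these data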;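 also: normalized per plate to untreated control cells as the no-loss baseline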
EphB4 antag: antagonists of human EphB4-ephrin-B2 interaction | P54760 | EphB4 LBD / TNYL-RAW-Alexa532 peptide, fluorescence polarization | inhibition, % at 7 µM | hit rate 0.15% among 97,000 | AID 720;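 active = inhibition above the screen-wide mean inhibition plus 3 SD, cut at about 15% in these data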;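 also: 0% = DMSO wells and 100% = excess unlabeled TNYL-RAW peptide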
Target sequence (P54760 whole entry, looked up, the tested form may be a part): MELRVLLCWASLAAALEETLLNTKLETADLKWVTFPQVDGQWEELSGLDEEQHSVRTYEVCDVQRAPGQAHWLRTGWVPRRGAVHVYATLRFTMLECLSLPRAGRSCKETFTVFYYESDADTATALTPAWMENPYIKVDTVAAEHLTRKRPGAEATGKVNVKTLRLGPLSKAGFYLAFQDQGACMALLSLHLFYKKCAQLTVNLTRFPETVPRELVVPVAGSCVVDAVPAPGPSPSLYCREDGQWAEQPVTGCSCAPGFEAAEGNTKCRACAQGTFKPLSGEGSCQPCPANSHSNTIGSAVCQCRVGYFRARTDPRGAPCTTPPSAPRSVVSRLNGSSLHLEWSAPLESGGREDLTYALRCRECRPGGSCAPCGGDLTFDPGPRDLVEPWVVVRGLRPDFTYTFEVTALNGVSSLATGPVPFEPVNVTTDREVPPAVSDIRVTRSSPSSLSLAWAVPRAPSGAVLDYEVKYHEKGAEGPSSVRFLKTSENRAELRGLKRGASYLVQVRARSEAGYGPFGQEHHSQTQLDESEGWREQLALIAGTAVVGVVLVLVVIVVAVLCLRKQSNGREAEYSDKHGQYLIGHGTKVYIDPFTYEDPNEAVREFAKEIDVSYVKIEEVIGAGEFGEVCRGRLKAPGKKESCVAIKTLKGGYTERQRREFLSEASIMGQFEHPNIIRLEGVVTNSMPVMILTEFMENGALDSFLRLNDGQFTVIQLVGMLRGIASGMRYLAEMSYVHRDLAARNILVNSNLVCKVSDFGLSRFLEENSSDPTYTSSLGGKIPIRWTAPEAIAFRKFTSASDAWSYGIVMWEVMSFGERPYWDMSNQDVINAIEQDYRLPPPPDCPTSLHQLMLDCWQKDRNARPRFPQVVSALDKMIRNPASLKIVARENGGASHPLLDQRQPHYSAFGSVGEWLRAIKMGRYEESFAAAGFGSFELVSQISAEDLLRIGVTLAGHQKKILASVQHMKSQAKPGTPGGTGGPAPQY
* marks the source's active call; other numbers are inactive results; · = no result shown; [ ] = another dose, or the depositor's remark.

SMILES | IL1B NFkB pot | Candida biofilm | NFkB transloc inh | IL1B cytotox | EphB4 antag
CCCn1c(=O)c(C(=O)Nc2nnc(CC)s2)c(O)c2ccccc21 | · | 2.7 | · | · | ·
COC(=O)C1=C(C)Nc2ccc(C)cc2S1 | -10.2 | 11.6 | 10.2 | 9.4 | -0.5
COc1ccc(C(C)n2c(C)c3c(C)nnc(C)c3c2C)cc1 (stereo not given) | -41.3 | 2.1 | 41.3* | -19.9 | 9.5
CCn1cc(C(=O)Nc2ccc(C(=O)N3CCCC3)cc2)c(=O)c2ccc(C)nc21 | · | 4.8 | · | · | ·
Cc1cccc(N(CC(=O)Nc2ccc(F)cc2)S(C)(=O)=O)c1 | 1.5 | 55.1* | -1.5 | -45.3 | 6.5
Cc1cc(Nc2ccc(Br)c(C)c2)n2nc(C)nc2n1 | · | -11.5 | · | · | ·
O=C(C(Cc1ccccc1)n1cccc1)N1CCCCC1 (stereo not given) | 3.9 | -19.1 | -3.9 | -0.3 | 3.5
CCn1nnnc1SCC(=O)Nc1ccc(OCc2ccccc2)cc1 | 19.1 | 7.3 | -19.1 | -10.8 | -6.5
CC(C)C(NC(=O)CN(c1cccc(F)c1)S(C)(=O)=O)C(C)C | 20.8 | 3.1 | -20.8 | -31.8 | 8.1
Cn1c(N)c(C(=O)COC(=O)CCc2c[nH]c3ccccc23)c(=O)n(C)c1=O | 54.9* | · | -54.9 | -2.6 | 1.6
COc1ccc(/C=N/NC(=O)CCc2c(C)n[nH]c2C)cc1O | 55.1* | 9.6 | -55.1 | -9.4 | 9.2
COc1ccc(C2C3=C(CC(C)(C)CC3=O)Nc3c2c(=O)[nH]c(=O)n3Cc2ccccc2)cc1OC (stereo not given) | 8.9 | -1.4 | -8.9 | 4.5 | -4.9
O=C(CCC1N=C2c3ccccc3N=C(SCc3ccc(F)cc3)N2C1=O)NCc1ccco1 (stereo not given) | -5.1 | 0.1 | 5.1 | 0.3 | 16.3*
Cc1ccc(S(=O)(=O)N2CCCC(C(=O)NCC3COCCO3)C2)cc1 (stereo not given) | -7.5 | 2.5 | 7.5 | 6.1 | 8.6
CN1C(=O)CSC1=NC12CC3CC(CC(C3)C1)C2 | 40.0* | -1.2 | -40.0 | 2.8 | -1.7
CCOc1cc(/C=C\c2[nH]c(=O)[nH]c(=O)c2[N+](=O)[O-])ccc1OC(C)CC (stereo not given) | 47.5* | 4.0 | -47.5 | -67.4 | -0.2
CN(C)S(=O)(=O)c1ccc2c(c1)c(=O)c(C(=O)N1CCOCC1)cn2C | -65.6 | 2.4 | 65.6* | -76.5 | 0.5
C=CCn1c(SC(C)CC)nc(O)cc1=O (stereo not given) | 6.6 | 6.6 | -6.6 | 8.4 | -2.3
O=C(OCn1ncc(Br)c(Br)c1=O)c1ccc(F)cc1 | -20.2 | -4.2 | 20.2 | 6.9 | -1.1
O=C(c1nc2nc(-c3ccc(Cl)cc3)cc(C(F)(F)F)n2n1)N1CCOCC1 | -31.3 | 4.0 | 31.3* | -25.9 | -4.8
CN1CCCc2cc3c(C(F)(F)F)cc(=O)oc3nc21 | -4.9 | 9.1 | 4.9 | 32.4 | 0.5
COc1cc(N(C)C)c(NC(C)=O)cc1C(=O)O | 9.8 | -2.5 | -9.8 | 84.8* | -8.9
COc1ccc(OCC(=O)Nc2ccccc2O)cc1 | -3.9 | 81.8* | 3.9 | -134.2 | 0.8
Cn1cnnc1SCC(=O)Nc1ccc2nc(SCc3cccc4ccccc34)sc2c1 | 2.0 | -3.4 | -2.0 | 9.5 | 16.9*
Cc1csc(NC(=O)CSc2nnc(CCNC(=O)c3cccs3)n2C)n1 | -99.2 | 4.3 | 99.2* | 88.8* | -1.4
SMILES | IL1B NFkB pot | Candida biofilm | NFkB transloc inh | IL1B cytotox | EphB4 antag
CCCc1nc(-c2cc3ccc(C)cc3[nH]c2=O)no1 | -7.9 | -6.8 | 7.9 | 84.3* | -3.3
Cn1c(N)c(C(=O)CCl)c(=O)n(C)c1=O | -5.8 | 3.8 | 5.8 | -2.3 | -1.5
O=C(NCC1COCCO1)C1CCN(S(=O)(=O)c2ccccc2)CC1 (stereo not given) | -96.5 | 10.7 | 96.5* | 94.3* | -4.3
O=C(CSc1nnc(-c2cccs2)o1)OC1CCCCC1 | · | -4.9 | · | · | ·
COC(=O)CN(c1cccc(F)c1)S(C)(=O)=O | 71.2* | · | -71.2 | -0.3 | 3.6
O=C(COc1ccccc1)Nc1ccccc1N1CCN(c2ccc(F)cc2)CC1 | 3.5 | -4.4 | -3.5 | 26.8 | 4.4
CC(CS(=O)(=O)c1ccc2ccccc2c1)N1CCN(C2CCCCC2)CC1 (stereo not given) | 7.8 | 9.2 | -7.8 | -40.6 | 12.5
O=C(OCn1ncc(Br)c(Br)c1=O)c1ccccc1Cl | -87.5 | 3.5 | 64.7* | 43.8 | -1.4
CCOc1cc(/C=C\[N+](=O)[O-])ccc1OCC(=O)Nc1ccccc1C | -9.2 | · | 9.2 | 45.5 | 2.7
O=C(O)c1cc(S(=O)(=O)NCc2ccco2)c(Cl)cc1Cl | 1.9 | 3.4 | -1.9 | 26.2 | 1.8
Nc1ncnc2nc(Sc3ccc(Cl)cc3)[nH]c12 | -34.1 | 7.1 | 34.1* | 6.1 | 7.0
COc1cc(NC(=O)Nc2cccc(C(C)=O)c2)cc(OC)c1OC | -7.5 | 2.9 | 7.5 | 72.0* | -2.8
CC(=O)c1cccc(NC(=O)NCc2cccs2)c1 | 46.1* | -1.3 | -46.1 | -24.2 | -5.2
O=C(Nc1nnc(C2CCCC2)s1)C1CCC1 | 40.1* | -2.0 | -40.1 | 8.9 | 2.3
Cc1nnc(NC(=O)C2CCCCC2)s1 | · | -4.2 | · | · | ·
COc1ccc(NC(=O)Cn2nc(C(F)(F)F)c3c2CCCC3)c(OC)c1 | 13.2 | 2.9 | -13.2 | -32.1 | 4.3
CCCCNC(=O)c1cn(C)c2ccc(S(=O)(=O)N3CCOCC3)cc2c1=O | · | -0.4 | · | · | ·
CCOC(=O)CSc1cc(CS(=O)(=O)c2ccccc2)nc(-c2ccccc2)n1 | 10.8 | · | -10.8 | 82.7* | -13.7
CC1CCN(c2nc3ccccc3nc2C(C#N)C(=O)OC2CCCCC2)CC1 (stereo not given) | -96.9 | -9.8 | 96.9* | 92.5* | 2.4
Cc1cc(C)nc(NC(=O)C(C)C)n1 | -0.8 | · | 0.8 | 21.7 | -4.4
O=C1c2ccccc2C(=O)N1Cc1cc(-c2ccc(Cl)cc2)no1 | · | · | · | · | 3.2
O=C1c2ccccc2NC(c2ccccc2)N1Cc1ccco1 (stereo not given) | · | 36.8* | · | · | ·
CCOC(=O)c1c(NC(=O)CC2SC(N)=NC2=O)sc2c1CCCC2 (stereo not given) | 7.7 | · | -7.7 | -30.5 | -6.8
O=C(NNS(=O)(=O)c1ccc(Br)cc1)c1ccncc1 | -34.9 | · | 34.9* | 6.6 | 4.8
COc1ccc(N=C2S/C(=C\c3ccc(N4CCOCC4)o3)C(=O)N2CCc2c[nH]c3ccccc23)cc1 | -48.2 | · | 48.3* | 8.2 | 0.6
O=C(COc1ncnc2ccccc12)NCCCN1CCCC1=O | -3.6 | 6.4 | 3.6 | -0.8 | 8.4
CC(=O)Nc1nc(C2COc3ccccc3O2)cs1 (stereo not given) | 3.5 | · | -3.5 | -19.8 | -6.7
Cc1nn2c(N3CCN(C4CCCC4)CC3)cc(C(C)(C)C)nc2c1-c1ccccc1 | 6.0 | -2.3 | -6.0 | 81.9* | 5.2
COc1ccc(NC2C=CS(=O)(=O)C2)c(OC)c1 (stereo not given) | 4.1 | 23.7* | -4.1 | -36.3 | 1.3
O=C(NCCc1nc2ccccc2[nH]1)c1ccc(F)cc1 | 13.4 | 6.2 | -13.4 | 91.6* | 5.8
